SMN2 splice up = qHTS Assay for Enhancers of SMN2 Splice Variant Expression. 2.8% of 210,000 active. Potency, µM (series often up to 46.1 µM), without a hit: top-dose activity change, positive = activation, most hits filed as activators. HEK293 SMN2-luciferase splicing reporter, luminescence, 30-36 h; further: % of control where 0% means no effect; nearly all actives have a fitted effect of over 55% in size
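HEK293 cells carry an SMN2 minigene-luciferase reporter in which exon 7 inclusion puts luciferase in frame. Cells were seeded at 2000 cells/well, attached for 10-12 hours, then exposed to compounds for 30-36 hours at 37C before ONE-Glo luminescence.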
NPC1 promoter act = qHTS Assay for NPC1 Promoter Activators; Huh7 NPC1 promoter luciferase reporter, 24 h; Potency, µM (doses to about 9.22 µM), for the others: top-dose activation, hits mostly activators; 2.4% of 320,000 active; AID 485313, 2010; further: % of control where 0% means no effect; nearly all actives have a fitted effect of over 60% in size
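Quantitative HTS used a cell-based reporter: Huh7 cells stably bearing the NPC1 promoter upstream of luciferase were treated with compounds for 24 h, and promoter activation was read as luminescence.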
Rab9 prom act = qHTS Assay for Rab9 Promoter Activators; Huh7 Rab9 promoter-luciferase reporter, luminescence, 24 h; Potency, µM (series often up to 9.22 µM), for the others: at the top dose activation, negative = inhibition, usual class: activators; 2.8% of 320,000 active; further: % of control where 0% means no effect; nearly all actives have a fitted effect of over 60% in size
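Luciferase signal after 10 min detection reagent at ambient indicates Rab9 promoter upregulation; stably transfected Huh7 cells were treated 24 h with compound in DMSO at 37 °C, 5% CO2.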
FLuc modulator = qHTS profiling assay for firefly luciferase inhibitor/activator using purifed enzyme and Km concentrations of substrates (counterscreen for miR-21 project) | AID 588342, 2011 | Luciferin 4-monooxygenase (Photinus pyralis), P08659 | purified FLuc, Km substrates, luminescence inhibition | Potency, µM (series often up to 57.5 µM), without a hit: at the highest dose activity change, negative = inhibition, hits mostly inhibitors | 6.9% of 360,000 active;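 further: plate controls were vehicle for no effect and reference inhibitor for full effect; nearly all actives have a fitted effect of over 55% in size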
Target sequence (P08659 whole entry, looked up): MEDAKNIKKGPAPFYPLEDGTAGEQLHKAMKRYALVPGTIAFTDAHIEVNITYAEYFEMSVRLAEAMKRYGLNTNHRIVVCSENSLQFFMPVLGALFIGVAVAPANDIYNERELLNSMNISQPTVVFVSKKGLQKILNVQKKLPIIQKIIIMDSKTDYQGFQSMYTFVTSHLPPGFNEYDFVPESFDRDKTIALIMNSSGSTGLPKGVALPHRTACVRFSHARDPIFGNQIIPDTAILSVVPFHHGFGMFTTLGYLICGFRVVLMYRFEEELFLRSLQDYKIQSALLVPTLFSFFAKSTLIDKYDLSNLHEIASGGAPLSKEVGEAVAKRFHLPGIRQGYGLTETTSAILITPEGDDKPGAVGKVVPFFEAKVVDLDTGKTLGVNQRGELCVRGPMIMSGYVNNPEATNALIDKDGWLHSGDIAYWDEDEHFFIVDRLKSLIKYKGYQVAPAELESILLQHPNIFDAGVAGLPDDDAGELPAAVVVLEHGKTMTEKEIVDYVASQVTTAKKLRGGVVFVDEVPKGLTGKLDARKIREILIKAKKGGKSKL
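Biochemical qHTS of compounds, final roughly 60 µM downward over six points, against 10 nM purified firefly luciferase using Km concentrations of substrates (10 uM D-luciferin, 10 uM ATP) in Tris acetate pH 7.5 buffer; luminescence output.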
ELG1 genotox = qHTS screen for small molecules that induce genotoxicity in human embryonic kidney (HEK293T) cells expressing luciferase-tagged ELG1; HEK293T ELG1-luciferase reporter, luminescence, 16 h; Potency, µM (doses to about 46 µM), for the others: top-dose activity change, positive = activation, actives largely listed as activators; 1.3% of 330,000 active; further: % of control where 0% means no effect; nearly all actives have a fitted effect of over 60% in size
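Luminescence read-out: rising ELG1-luciferase signal, reflecting elevated ELG1 protein under genetic stress, flags genotoxic compounds. Cells were treated for 16 hr at 37 °C before ONE-Glo detection.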
* hit, by the source's call; u = inconclusive; x = not tested or not shown; [ ] = dose if it differs, or a comment. In the library only some 7.4% were active in any assay of this set; here they are far more common. The call rests on the fitted dose curve; in most records, active means well fitted curve in the direction sought with a large enough effect; inconclusive means small, poorly fitted or top-dose-only effect, or another doubt; inactive means no such curve, though single readings can be large; an effect the other way counts as inactive or inconclusive. Potency means the concentration at half of the fitted maximal effect.

SMILES | SMN2 splice up | NPC1 promoter act | Rab9 prom act | FLuc modulator | ELG1 genotox
O=C(Nc1ccc(F)cc1)C1CCN(c2nc3ccccc3nc2C(F)(F)F)CC1 | x | x | x | 6% | x
COc1cccc(NC(=O)Nc2ccc3c(c2)nnn3C)c1 | 18µM* | u | u | 6.7µM* | 10%
CN(C)C[C@@H](O)c1ccc(Cl)c2ccccc12 | 0%[9.22 µM] | x | x | x | x
N#Cc1c(/N=C\c2ccc(O)c([N+](=O)[O-])c2)sc2c1CCCC2 | x | 28% | u | u | 11%
COc1ccc(-c2cc(C(=O)Nc3ccc(C)cc3)no2)cc1 | -18% | x | x | 0% | x
O=C(COC(=O)CSc1ccc([N+](=O)[O-])cc1)NCCC1=CCCCC1 | x | -3% | 1% | -6% | 0%
COC(=O)c1sc(NC(=O)COc2ccccc2)nc1C | 8% | u | u | 17µM* | 18µM*
S=C(Nc1ccccc1)N1N=CCC1c1ccccc1 (stereo not given) | -8% | 22% | 30% | 17µM* | u
CCOCCn1c(COc2ccc(C)cc2)nc2ccccc21 | u | 27% | u | u | 9%
Cc1ccc(-n2ncc(C(=O)NC3CC3)c2C2CCN(C(=O)OC(C)(C)C)CC2)cc1 | x | 2% | -6% | 5% | 1%
CCCN1C(=O)/C(=C\C=C2/Sc3ccccc3N2CC)SC1=S | -12% | -3% | -2% | -17% | -2%
COc1ccc2nc(NC(=O)CSc3ccccc3)sc2c1 | -11% | 17% | 13% | 17µM* | u
COc1ccccc1NC(=O)CN1C(=O)C(c2ccc(F)cc2)=NC12CCCCC2 | -23% | x | x | -2% | x
COc1cc(C(=O)Nc2cccc(-c3nc4cc(C)cc(C)c4o3)c2)cc(OC)c1OC | -16% | -3% | -3% | 5.4µM* | -6%
Cc1ccc(-c2cc(C(=O)NCc3cnn(C)c3C)c3ccccc3n2)cc1C | u | x | x | 2.1µM* | x
N/C(=N\OC(=O)/C=C/c1ccccc1Cl)c1ccncc1 | 1.4µM* | 1.3µM* | 0.71µM* | 0.85µM* | 6%
CCCCOc1ccc(/C=c2\sc3ncnn3c2=O)cc1 | -7% | -2% | -4% | -10% | 2%
CC(=O)Nc1ccc2nc(NC(=O)c3ccco3)sc2c1 | x | 1.4µM* | 2µM* | 11µM* | u
O=S(=O)(NCCS(=O)(=O)N1CCN(c2cccc(Cl)c2)CC1)c1ccc(F)cc1 | x | x | x | 0% | x
O=C1c2ccccc2C(=O)C1c1ccncc1 | 7.9µM* | 1.3µM* | 0.5µM* | 3.4µM* | 3.2µM*
C/C=C/C=C/C(=O)N1CC2(CC(c3cccc(NC(=O)CCCCC)c3)=NO2)C[C@H]1C(N)=O (stereo not given in full) | x | -3% | -1% | -17% | -3%
C/C(N)=C(/C#N)C(=O)CSc1nnc(Nc2cccc(C)c2C)s1 | u | u | u | 17µM* | 15%
CC(C)COC(=S)Nc1ccccc1 | -9% | 0% | 2% | 17µM* | u
CC(=O)Oc1ccc(-c2nc3cc(Cl)ccc3c(=O)o2)cc1 | x | -4% | 6% | -11% | -3%
COc1cccc(CN2C(=O)C3CCCN3c3ccc(S(=O)(=O)N4CCOCC4)cc32)c1 (stereo not given) | -10% | -2% | -1% | -1% | -2%
SMILES | SMN2 splice up | NPC1 promoter act | Rab9 prom act | FLuc modulator | ELG1 genotox
Cc1cc(N2CCCCC2)nc2ccc(NC(=O)/C=C/c3ccc(OCCC(C)C)cc3)cc12 | 0% | x | x | 0% | x
Clc1ccc(Cl)c(OCc2cc(-c3ccccc3Cl)on2)c1 | -3% | u | u | 11µM* | 14%
O=C(OCC(=O)N1CCc2ccccc21)c1ccccc1 | 2% | -1% | 6% | 9.5µM* | u
c1ccc(Nc2nnc(-c3cccnc3)s2)cc1 | x | 1µM* | 0.4µM* | 1.7µM* | u
CCOC(=O)c1cnc2c(ccc3ccccc32)c1N | x | 1.6µM* | 1.1µM* | u | 8.2µM*
CC(=O)Nc1ccc(-c2nnc(SCC(=O)Nc3ccc4c(c3)oc3ccccc34)n2C)cc1 | -4% | u | u | 1.2µM* | 1%
NC(=O)C1(N2CCCCC2)CCN(c2nc(-c3ccc(Br)cc3)cs2)CC1 | -42% | 0% | -2% | 0% | -2%
C/C(=N\N=C\c1ccc(N(C)C)cc1)c1cccc([N+](=O)[O-])c1 | 14µM* | 3.5µM* | 2.8µM* | 2.1µM* | u
COc1ccccc1N/N=C(\C#N)C(=N)N1CCOCC1 | u | 3% | 11% | -6% | 0%
O=C(Nc1sc2c(c1C(=O)O)CCC2)c1ccccc1 | 10µM* | 26% | u | 15µM* | 23%
COc1ccc(Cl)cc1C(=O)Nc1nc2ccccc2[nH]1 | x | u | u | 0.085µM* | u
COC(=O)N/N=C/c1ccc(-c2ccc(Cl)cc2Cl)o1 | x | -3% | 8% | u | 5%
Cc1cc(C(=O)COC(=O)c2ccccc2O)c(C)n1Cc1cccs1 | x | -23% | -40% | 0.085µM* | -11%
O=C(NCC(c1cccnc1)N1CCN(c2ccccc2F)CC1)C(=O)Nc1ccc(F)cc1F (stereo not given) | x | x | x | -7% | x
CC1CCC(NC(=O)Nc2cccs2)CC1 (stereo not given) | 18% | 3% | u | 15µM* | u
O=C1OC(c2cccs2)=N/C1=C/c1ccc(-c2cccc(C(=O)O)c2)o1 | 6% | 3% | -3% | 24µM* | u
C/C(=N\Nc1nc2ccccc2[nH]1)c1ccc(C)o1 | 18µM* | 22% | u | 11µM* | u
Cc1nc2ncccn2c1-c1csc(NCc2ccco2)n1 | -24% | 0% | -8% | -16% | 16%
COc1cccc(C(=O)Nc2ccc3c(C)cc(=O)oc3c2)c1 | x | 1.1µM* | 0.71µM* | 1.9µM* | 2.3µM*
Cc1ccc2c(CN3CCC(C)CC3)cc(=O)oc2c1 | 14µM* | 3.5µM* | 1.8µM* | 7.6µM* | 4.6µM*
Cc1ccc(S(=O)(=O)N(C)CC(=O)Nc2ccc(C)cn2)cc1 | x | -2% | u | -18% | 13%
O=C(COc1ccc(F)cc1F)Nc1cccnc1 | x | 10% | 5% | -15% | 17%
Clc1ccc(-c2csc(N3CCCCCC3)n2)cc1 | x | 5% | 5% | 11µM* | 8%
COc1cccc(NC(=S)Nc2cc(C)cc(C)n2)c1 | x | 4% | 5% | 2.1µM* | 14%
CCCCC(CC)COCCCN (stereo not given) | 1% | x | x | x | x
NC(=O)c1ccccc1-c1noc(-c2ccccc2F)n1 | x | u | u | 17µM* | x
